# D3 antag = blocks the human D3 dopamine receptor. P35462. hit rate 2.5% among 360,000. max response, negative = inhibition, %. D3R cells, DiscoveRx beta-arrestin luminescence, antagonist mode; hits give low values; in the data active means max response below about -50%; inconclusive means no clear call, values can overlap the other calls; further: on the % scale 0 is the no-effect control and ±100 the full control effect
# Target sequence (P35462 whole entry, looked up): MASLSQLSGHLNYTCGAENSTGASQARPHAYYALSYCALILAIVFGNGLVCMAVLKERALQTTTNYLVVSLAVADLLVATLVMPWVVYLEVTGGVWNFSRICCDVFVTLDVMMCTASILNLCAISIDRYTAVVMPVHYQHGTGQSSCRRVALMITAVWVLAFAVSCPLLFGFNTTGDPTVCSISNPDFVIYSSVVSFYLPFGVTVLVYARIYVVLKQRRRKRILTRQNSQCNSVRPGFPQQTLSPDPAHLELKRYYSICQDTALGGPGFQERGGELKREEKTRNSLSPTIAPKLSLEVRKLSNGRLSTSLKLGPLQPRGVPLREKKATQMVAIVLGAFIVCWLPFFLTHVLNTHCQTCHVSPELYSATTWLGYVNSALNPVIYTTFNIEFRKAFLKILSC
#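 Cells expressing the human receptor were seeded at 1500 cells/well, incubated overnight at 37 degrees C in 5% CO2, then exposed to library compounds with dopamine controls for 90 minutes at 37 degrees C before luminescent detection.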
# GLP-1R inv ag = GLP-1 receptor (human) inverse agonism. AID 624417. HEK293 GLP-1R CRE-luciferase, luminescence, 24 h; GLP-1R form is constitutively active. hit rate 1.6% among 410,000. P43220. Potency, µM (titrated, usually from 38.3 µM), for the others: top-dose activity change, negative = inhibition, most hits filed as inhibitors; further: potency means the concentration at half of the fitted maximal effect; on the % scale 0 is the no-effect control and ±100 the full control effect; nearly all actives have a fitted effect of over 55% in size
#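 Stable HEK293 clone (constitutively active GLP-1R + cAMP-response luciferase); 200 cells/uL plated, 12 h pre-culture, compound 24 hr, 37 deg C/5% CO2; detection reagent 12 min RT; luminescence.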
# GLP1R ag = activates the human GLP-1 receptor | hit rate 0.007% among 380,000 | P43220 | HEK293 GLP-1R CRE-luciferase, luminescence, 4-6 h; cells express a hypersensitive GLP-1R form | Potency, µM (highest dose often 45.6 µM), inactives show top-dose activation, usual class: activators; further: potency means the concentration at half of the fitted maximal effect; % of control where 0% means no effect
# DRD3 agonist = D3 dopamine receptor (human) agonism; D3R DiscoveRx beta-arrestin cells, luminescence, 90 min; max activation, %; hit rate 0.58% among 410,000; in the data active means max activation above about 30%; further: 0% is about no effect
#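 Agonist-mode cell screen: cells plated at 1500/well and incubated overnight at 37 °C, then exposed to library compounds for 90 min at 37 °C. Detection reagent was added for 30–60 min at room temperature, and luminescence was read.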
# Numbers without * were called inactive; ? = inconclusive; nt = no result shown; ! = repeats disagree. The list is not random: actives were taken first. Their share in the collection is about 4.3%. Unless noted, the call rests on the fitted dose curve; in most records, active means well fitted curve in the direction sought with a large enough effect; inconclusive means small, poorly fitted or top-dose-only effect, or another doubt; inactive means no such curve, though single readings can be large; an effect the other way counts as inactive or inconclusive.
SMILES,D3 antag,GLP-1R inv ag,GLP1R ag,DRD3 agonist
CCOc1cc(C(=O)NCc2nc(-c3cccc(C)c3)no2)cc(OCC)c1OCC,nt,1%,nt,-19
Cc1cc(C)cc(-n2c(C)cc(/C=N/NC(=O)CN(c3c(C)cccc3C)S(C)(=O)=O)c2C)c1,?,?,3%,-4
CN(C(=O)COc1ccc(C(C)(C)C)cc1)C1CCS(=O)(=O)C1 (configuration not stated),-64*,2%,-3%,-6
O=C(CCCCCCCCC#CI)Oc1ccccc1,nt,nt,-1%,-17
NC(=O)CC(NC(=O)Cc1cccc2ccccc12)c1ccc(NC2CCCCCCC2)c([N+](=O)[O-])c1 (configuration not stated),-61*,1%,13%,-35
O=C(CCN1CCN(c2ccccc2)CC1)N/N=C/c1ccccc1OC(F)F,-70*,?,11%,-21
COc1cccc(OC)c1OCCCCN1CCCCC1,-14,-1%,-3%,-17
Cc1cc(C)cc(-n2c(SCC(=O)N3CCOCC3)nc3c([nH]c4ccccc43)c2=O)c1,nt,1%,-2%,2
O=C(c1ccc2c(c1)N(Cc1ccc(F)cc1)C(=O)c1ccccc1S2(=O)=O)N1CCN(Cc2ccccc2)CC1,nt,-23%,0%,-9
Cc1cccc(C(C)(C)C)c1OCCOCCN1CCCC1,?,?,-4%,-17
CCOC(=O)c1ccc(N2CCN(c3ccccc3F)CC2)c(NC(=O)Nc2ccc(Cl)c(Cl)c2)c1,nt,3%,nt,8
COc1ccc2c(Cl)c(-c3nnc(SCC(=O)c4ccccc4)n3C)sc2c1,20,11µM*,-2%,1
Cc1cc(C)cc(NC(=O)Cn2nnc(-c3ccccc3F)n2)c1,nt,-17%,nt,-2
CCOc1ccc(S(=O)(=O)N2CCOCC2)c2ccccc12,5,-4%,11%,-2
CCOc1ccc(C(=O)OC2CCN(C)CC2)cc1,-7,4µM*,1%,-8
O=C(O)CN(CC(=O)O)CC(=O)O,-73*,6%,-2%,-46
CC(C)C[C@H]1CNC(=S)N1CC1CCN(CC2CCC(C(C)(C)C)CC2)CC1 (some centres not stated),-63*,-16%,-1%,-44
Cn1ccc2c(N(Cc3ccccc3)Cc3ccccc3)cc3c(c21)C1CCC3C1 (configuration not stated),-56*,-13%,4%,-10
CC1CCC(N(C)C(=O)CN2C(=O)NC(c3ccccc3)(c3ccccc3)C2=O)CC1 (configuration not stated),-18,10µM*,-3%,-4
CC(C)c1ccc(N(CC(=O)O)S(=O)(=O)c2ccc3[nH]c(=O)c(=O)[nH]c3c2)cc1,nt,6%,nt,-14
CCOC(=O)Cc1csc(NC(=O)Nc2ccc(Cl)cc2)n1,-16,11µM*,-1%,-5
CN(Cc1ccccc1)C(=O)C1CCN(Cc2cc3ccccc3n2Cc2ccccc2)CC1,nt,10µM*,nt,-10
CC1CCN(CCOc2cc(Cl)ccc2Cl)CC1,?,-4%,-2%,-5
CSCc1c(C(=O)N2CCCc3ccccc32)oc2ccccc12,-18,8.9µM*,7%,-21
Cc1ccc(NC(=O)c2ccc(CN3CC(=O)N4CCCCC4C3=O)cc2)cc1C (configuration not stated),nt,3%,nt,-5
SMILES,D3 antag,GLP-1R inv ag,GLP1R ag,DRD3 agonist
CCCCC(=O)N(C)c1c(CC)nc2c(OCc3ccccc3C)cccn12,-19,11µM*,9%,-1
NC(=O)C1=C[C@H](c2ccc(C(F)(F)F)cc2)C[C@H](OCc2ccc(CO)cc2)O1,-2,-15%,-1%,-17
CCC(c1nnnn1-c1ccc2c(c1)OCCO2)N1CCN(c2ccccn2)CC1 (configuration not stated),45,22%,4%,4
CC(C)(C)c1ccc2oc(=O)cc(-c3cccc(-c4ccc(C(F)(F)F)cc4)c3)c2c1,10,8%,7%,-1
CN(C)CCOC1c2ccccc2CCc2ccc3ccccc3c21 (configuration not stated),?,5.6µM*,2%,-36
COc1ccc(CCNC(=O)c2cc(C(=O)c3cc(C)ccc3O)cn(CCc3ccc(OC)cc3)c2=O)cc1,67,?,2%,31*
CC(O)(C#CCN1CCOCC1)c1ccccc1 (configuration not stated),-6,12%,0%,-10
COC(=O)[C@H]1[C@@H](C)N(Cc2ccccc2)C(=O)N[C@H]1c1ccccc1,-55*,12%,18%,3
c1ccc(OCc2nn3c(-c4n[nH]c5c4CCC5)nnc3s2)cc1,-52*,37%,-4%,7
CC(=O)Nc1ccc(NC(=O)C2CCCN2S(=O)(=O)c2ccc3c(c2)CCCC(=O)N3)cc1 (configuration not stated),nt,-1%,nt,2
C=CC[C@@H](CC(=O)N(CCO)Cc1ccccc1)C(=O)N[C@@H](COC(=O)[C@@H](CC=C)CC(=O)OC(C)(C)C)Cc1c[nH]c2ccccc12,17,10µM*,-3%,0
CCCCc1nc2ccccc2n2c(-c3ccc(OC)cc3)c3c(=O)n(C)c(=O)n(C)c3c12,nt,5%,nt,0
CCCC(=NC(C)CC)C1=C(O)CC(c2ccccc2)CC1=O (configuration not stated),0,10µM*,10%,-7
COc1ccccc1-c1c(-c2ccc(O)cc2O)n[nH]c1C(F)(F)F,18,11µM*,-3%,1
c1cncc(-c2nc(NCCCN3CCOCC3)c3c4c(sc3n2)CCC4)c1,0,11µM*,22%,-10
C(=C\c1ccc2ccccc2n1)/c1ccccc1,28,10µM*,-2%,-7
O=C(CSc1nc2ccsc2c(=O)n1Cc1ccccc1F)NCc1ccccc1,nt,?,nt,-30
CN1C(=O)NC2(O)C(=O)c3ccccc3C12O (configuration not stated),-60*,1%,-7%,9
Cn1c(N)c(C(=O)Nc2ccccc2)c(=O)[nH]c1=O,1,24%,7%,36*
O=C(Nc1cccc(Cl)c1)Nc1ccccc1OCc1cc(=O)n2ccccc2n1,nt,1%,nt,2
Oc1ccc(Br)cc1C=Nc1ccc2c3c(cccc13)CC2,-54*,-15%,12%,-6
O=c1[nH]c(CN2CCN(c3ccccc3)CC2)nc2scc(-c3ccccc3)c12,-5,6%,-30%,108*
